Screening data deposited in PubChem BioAssay by National Center for Advancing Translational Sciences (NCATS).
In the library only some 2.4% were active in any assay of this set; here they are far more common.
ATXN2 expr inh = reduces ATXN2 reporter expression in HEK-293 cells; HEK-293 ATXN2-luciferase reporter, luminescence, 24 h; Potency, µM (highest dose often 57 µM), inactives show at the top dose activity change, negative = inhibition, actives largely listed as inhibitors; 0.72% of 360,000 active; AID 1745845; also: % is scaled to controls: 0 for no effect and ±100 for the full control effect; nearly all actives have a fitted effect of over 55% in size
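ATXN2-luciferase reporter cells (luciferase flanked by upstream and downstream ATXN2 gene portions) were treated 24 h at 37 °C with compounds at up to 57 uM. SteadyGlo luminescence gave expression; GF-AFC fluorescence gave viability.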
HepG2 tox-1 = counter-screen for TGF-b inhibitors: cytotoxicity in HepG2 cells; AID 588856; 0.76% of 410,000 active; HepG2 CAGA-GFP viability, ATP luminescence, 18 h; Potency, µM (titrated, usually from 46.1 µM), inactives show at the highest dose activity change, negative = cytotoxicity, hits mostly cytotoxic
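CellTiter-Glo luminescence gave cytotoxicity after 18 hours at 37 degrees C. The cells were HepG2 CAGA-GFP in 1% FBS DMEM, stimulated with 500 pg/mL TGF-beta after compound addition. %Activity was normalised to no-cell wells (complete cell-killing) and DMSO (no toxicity), and curves were fitted and classified.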
ATXN viability = viability counter-screen for ATXN expression inhibitors. S2 cells (HEK-293 line with an ATXN2-luciferase reporter) viability, CellTiter-Fluor protease fluorescence, 24 h. 0.49% of 400,000 active. AID 651635. Potency, µM (top dose mostly 56.7 µM), usual class: cytotoxic; also: nearly all actives have a fitted effect of over 40% in size
Anesthetic bind = candidate novel general anesthetic via apoferritin binding | 0.074% of 350,000 active | apoferritin/1-aminoanthracene competitive binding, fluorescence | P02791 | Potency, µM (doses to about 77.5 µM), inactives show top-dose activity change, negative = displacement, hits mostly inhibitors; also: % is scaled to controls: 0 for no effect and ±100 for the full control effect; nearly all actives have a fitted effect of over 20% in size
Target sequence (P02791 2-175 limits assumed): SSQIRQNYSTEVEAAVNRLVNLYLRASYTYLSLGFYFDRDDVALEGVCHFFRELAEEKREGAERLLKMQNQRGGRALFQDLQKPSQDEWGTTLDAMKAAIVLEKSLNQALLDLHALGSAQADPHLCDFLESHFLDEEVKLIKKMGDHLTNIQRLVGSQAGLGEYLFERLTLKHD
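10 uM apoferritin + 50% sat. 1-AMA, PBS; cpd 10 min RT; Ex380/Em535 endpoint; normalized to free probe vs complex; 4-param Hill fit; propofol titration as pos. ctrl.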
TGFb SMAD3 inh = blocks TGF-b signaling; HepG2 CAGA-GFP TGF-b/SMAD3 reporter, GFP fluorescence, 18 h; TGF-beta stimulated, 500 pg/mL final; Potency, µM (highest dose often 46.1 µM), inactives show at the top dose activity, negative = inhibition, usual class: inhibitors; 1.2% of 410,000 active; AID 588855; also: % is scaled to controls: 0 for no effect and ±100 for the full control effect; nearly all actives have a fitted effect of over 65% in size
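Per well, imaged GFP fluorescence of HEPG2 CAGA-GFP cells gives the signal; cells get compound, then TGF-beta (500 pg/mL final), 18 h at 37 degrees C; %Activity versus -TGF-beta and +DMSO controls.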
TGFb CAGA inh = confirmation of TGF-b signaling inhibitors in HepG2 reporter cells; shares compounds with TGFb SMAD3 inh; HepG2 CAGA-GFP TGF-b reporter, GFP fluorescence, 18 h; cells stimulated with TGF-beta, 500 pg/mL; Potency, µM (highest dose often 46.1 µM), inactives show at the highest dose activity, negative = inhibition, hits mostly inhibitors; 63% of 1,600 active; AID 720534; also: % is scaled to controls: 0 for no effect and ±100 for the full control effect; nearly all actives have a fitted effect of over 65% in size
HepG2 tox-2 = counter-screen for TGF-b inhibitors: cytotoxicity in HepG2 cells | Potency, µM (series often up to 46.1 µM), for inactives: top-dose activity, negative = cytotoxicity, most hits filed as inhibitors | HepG2 CAGA-GFP viability, ATP luminescence, 18 h; cells stimulated with TGF-beta, 500 pg/mL | 27% of 1,600 active | shares compounds with TGFb SMAD3 inh; also: % is scaled to controls: 0 for no effect and ±100 for the full control effect; nearly all actives have a fitted effect of over 70% in size
TGFb CCL64 inh = TGF-b inhibition, CCL64 orthogonal assay; shares compounds with TGFb SMAD3 inh; Potency, µM (top dose mostly 46.1 µM), for the others: at the highest dose activity, negative = inhibition, usual class: inhibitors; AID 720536; 41% of 1,600 active; CCL64 CAGA-GFP reporter, TGF-b stimulated, GFP fluorescence, 18 h; also: nearly all actives have a fitted effect of over 65% in size
TGFb COP inh = blocks TGF-b signaling in HepG2 COP reporter; 3% of 1,600 active; AID 720537; shares compounds with TGFb SMAD3 inh; Potency, µM (series often up to 46.1 µM), for the others: top-dose activity, negative = inhibition, hits mostly inhibitors; HepG2 COP-GFP TGF-b reporter, GFP fluorescence, 18 h; cells stimulated by added recombinant TGF-beta; also: nearly all actives have a fitted effect of over 70% in size
Numbers without * were called inactive; i = inactive; ? = inconclusive; / = no result shown; ! = not active in a repeat; [ ] = dose if it differs, or a comment. Calls follow the shape of the dose curve; as a rule, active = well fitted curve in the direction sought with a large enough effect; inconclusive = small, poorly fitted or top-dose-only effect, or another doubt; inactive = no such curve, though single readings can be large; an effect the other way counts as inactive or inconclusive. Potency is read from the fitted curve at half-maximal effect.

SMILES | ATXN2 expr inh | HepG2 tox-1 | ATXN viability | Anesthetic bind | TGFb SMAD3 inh | TGFb CAGA inh | HepG2 tox-2 | TGFb CCL64 inh | TGFb COP inh
COc1ccc(O)c(-c2cc(-c3ccccc3Cl)[nH]n2)c1 | -6% | -63% | ? | 6% | 7.9µM* | 18µM* | ? | 26µM* | 30%
O=C(NN1CCCC1)NS(=O)(=O)c1ccc(Cl)cc1 | 7% | / | i | / | / | / | / | / | /
Cn1c(SCC(=O)N2CCCCC2)nc2c([nH]c3ccccc32)c1=O | -4% | 0% | i | -7% | 3% | / | / | / | /
C[C@H](NC(=O)Cc1cc(F)cc(F)c1)C(=O)N[C@@H](C(=O)OC(C)(C)C)c1ccccc1 | / | / | / | 0% | / | / | / | / | /
COc1ccc(C(c2c(O)ccc3ccccc23)N2CCOCC2)c(OC)c1 (stereo not given) | -48% | -114% | / | -14% | 6.3µM* | ? | 23µM* | ? | ?
CCCOc1ccc(C(=O)CCN2CCN(C(=O)OCC)CC2)cc1 | ? | -45% | ? | -11% | 16µM* | 8.2µM* | 21µM* | 18µM* | 23µM*
CC(C)N(C(=O)[C@H]1C[C@H](CC(=O)NCC23CC4CC(CC(C4)C2)C3)C(=O)N2CCc3c([nH]c4ccc(Cl)cc34)[C@]12C)C(C)C | ? | -76% | ? | / | 8.9µM* | 12µM* | ? | 13µM* | 53%
CCOC(=O)N1CCN(C(=O)c2oc3ccc(S(=O)(=O)N(CC)CC)cc3c2C)CC1 | -12% | 3% | i | -1% | -6% | / | / | / | /
O=C(Nc1ccccc1)[C@@H]1CC=C[C@@H]2CCN(Cc3ccc(Cl)c(Cl)c3)C(=O)[C@@H]21 | -24% | -17% | ? | / | 13µM* | 21µM* | ? | ? | 47%
COc1cc2c(NC3CCN(C)CC3)nc(N3CCCCC3)nc2cc1OCCOCCN(C)C | / | -39% | / | / | -100% | / | / | / | /
Cc1ccc(CNC(=O)c2ccc3c(c2)CCN3S(=O)(=O)c2ccccc2)cc1 | 12% | -3% | ? | 43% | -4% | / | / | / | /
CO/N=C\[C@@H](NS(=O)(=O)c1ccc(C)cc1)[C@H](C)/C=C\CC(=O)OC | / | / | / | 5%[15.3 µM] | / | / | / | / | /
CCn1c2ccccc2c2cc(CN3CCN(S(=O)(=O)CC)CC3)ccc21 | / | / | / | -12% | / | / | / | / | /
O=C(NCc1ccccc1)c1nc(S(=O)(=O)Cc2ccccc2)ncc1Cl | / | 8.9µM*! | ? | -7% | 6.3µM* | 4.6µM* | 5.2µM* | 2.3µM* | 29µM*
CCOc1cccc2sc(NC(=O)CCS(=O)(=O)c3ccccc3)nc12 | -9% | -8% | i | 1% | 14µM* | 12µM* | 23µM* | 18µM* | ?
CN(C)C(=O)c1cccc(-c2cnc3c(NC=O)cc(-c4ccccc4Cl)cn23)c1 | -24% | -17% | 11µM* | / | 13µM* | 16µM* | -15% | ? | 34%
CC1(C)CC2CC(C)(CN2S(=O)(=O)c2ccc(C(=O)Nc3ccc(S(=O)(=O)N4CCOCC4)cc3)cc2)C1 (stereo not given) | ? | -1% | i | -16% | -10% | / | / | / | /
COc1ccc(-c2nnn(CC(=O)N3CCN(c4ccccc4OC)CC3)n2)cc1 | -3% | -25% | i | -14% | 3.5µM* | -17% | 0% | ? | -4%
CCN1CCN(c2ccc(S(=O)(=O)N3CCCCC3)cc2NC(=O)c2ccc([N+](=O)[O-])o2)CC1 | ? | -106% | / | / | 7.9µM* | 10µM* | 21µM* | 16µM* | ?
CC(=NNC(=S)N1CCCCC1)c1ccccn1 | / | -70% | ? | / | 0.63µM* | 1.3µM* | ? | 0.65µM* | -7%
NC(=O)CC(NC(=O)Cc1cccc2ccccc12)c1ccc(N2CCC(Br)CC2)c([N+](=O)[O-])c1 (stereo not given) | ? | -28% | ? | -15% | 13µM* | ? | -12% | ? | -5%
O=C1CCCc2cc(S(=O)(=O)NCC3CCC(C(=O)NCc4ccccc4Cl)CC3)ccc2N1 (stereo not given) | 11% | -28% | i | 0% | -20% | / | / | / | /
CCOC(=O)C1CCN(C(c2cccnc2)c2c(NC(=O)c3ccco3)sc(C)c2C)CC1 (stereo not given) | ? | -53% | i | -17% | 7.9µM* | 21µM* | ? | ? | 18%
COc1ccccc1-c1cc(C(F)(F)F)nc(S(=O)(=O)CCCC(=O)N2CCOCC2)n1 | ? | -126% | 18µM* | 5% | 2.2µM* | 1.8µM* | 21µM* | 4.1µM* | ?
COc1ccc(Sc2nnc(Cc3ccccc3)c3ccccc23)cc1 | ? | 23% | i | ? | -18% | / | / | / | /
CCN(CC)C(=O)[C@H]1C[C@H](CC(=O)NC/C=C(\C)CCC=C(C)C)C(=O)N2CCc3c([nH]c4cc(CCC(=O)N(C)C)ccc34)[C@]12C | ? | -23% | ? | / | 13µM* | 23µM* | ? | ? | 55%
S=C(Nc1ccc(Br)cc1)NC1CCCCC1 | 51% | -45% | i | -8% | 10µM* | ? | ? | ? | 10%
CN(C(=S)NC(=O)c1ccccc1Br)C1CCCCC1 | -13% | -23% | i | -19% | ? | -20% | -13% | 9% | 2%
O=C(COc1ccc(Cl)cc1Cl)NCCSc1ccc(Cl)cc1 | -21% | -17% | i | 33% | 16µM* | ? | ? | ? | 64%
